Measurements as given in PubChem BioAssay AID588689 (Southern Research Specialized Biocontainment Screening …, 2011).
About 1,000 (0.29%) of roughly 340,000 compounds were called active. Rule as the data show it: inconclusive = inhibition above about 29% without an active follow-up result; inactive = below that. Not all results are given here. Results with a measured potency or affinity are listed apart.

Target: Genome polyprotein (Dengue virus type 2 (strain 16681-PDK53)) (UniProt P29991)
Test: flavivirus cap methylation enzyme inhibition – biochemical, confirmation dose response, primary screen (AID 588689)
Details: Dengue-2 NS5 methyltransferase capping enzyme assay, at 25 µM, stronger effect = higher value
[1] = measured here: pilot screen replicate inhibition

Row | SMILES | inhibition | inhibition [1]
1 | COCCN(C(=O)COC(=O)C(c1ccccc1)c1ccccc1)c1c(N)n(Cc2ccccc2)c(=O)[nH]c1=O | 0% (inactive) | 
2 | CCC(C(=O)OCC(=O)N(C)c1c(N)n(Cc2ccccc2)c(=O)[nH]c1=O)c1ccccc1 (stereo not given) | -2.91% (inactive) | 
3 | COc1cccc(N2C(=O)Nc3ccc(Br)cc3C2(O)C(=O)NCCCOC(C)C)c1 (stereo not given) | -4.76% (inactive) | 
4 | Cc1cc(C)c(C)c(S(=O)(=O)NCCN2CCOCC2)c1C | 6.21% (inactive) | 
5 | COC(=O)c1ccc(CSC2=NC[C@@H]3[C@@H]4C(=O)N(C)C(=O)[C@@H]4[C@](C)(C(=O)OC)N23)cc1 | -0.66% (inactive) | 1.52%
6 | CCOc1ccc(C(=O)NCC(=O)NCCCSc2ccccc2)cc1OCC | -5.91% (inactive) | 
7 | CCOC(=O)N1CCN(CC(=O)c2ccc(O)c(C)c2O)CC1 | 0.45% (inactive) | 
8 | COc1ccc(/C=C2/C(=O)N(c3ccccc3)N=C2C)cc1Br | 18.3% (inactive) | 
9 | COc1ccccc1/C=C1/C(=O)N(c2ccc([N+](=O)[O-])cc2)N=C1C | 3.11% (inactive) | 
10 | CC1=NN(c2ccccc2)C(=O)/C1=C\c1cn(-c2ccccc2)nc1C | 3.59% (inactive) | 
11 | CC1=NN(c2ccccc2)C(=O)/C1=C\c1ccc(Br)s1 | -0.88% (inactive) | 
12 | CC1=NN(c2ccccc2)C(=O)/C1=C\N(O)c1ccccc1 | 1.98% (inactive) | -1.18%
13 | CC1=NN(c2ccccc2)C(=O)/C1=C\c1cc(C)n(C)c1C | 0% (inactive) | 
14 | OCCC1CN(Cc2cc3c(cc2Cl)OCO3)CCN1Cc1ccccc1 (stereo not given) | 1.46% (inactive) | 
15 | CCN(CC)S(=O)(=O)c1cc(NC(=O)CSc2nnc(N)s2)ccc1C | 0.37% (inactive) | 
16 | COc1ccc(C(=O)NC(=S)Nc2cccnc2)cc1[N+](=O)[O-] | 6.37% (inactive) | 
17 | CC(C)C(=O)NNS(=O)(=O)c1ccccc1[N+](=O)[O-] | -1.48% (inactive) | 
18 | Cc1nn(-c2ccc(F)cc2)c(Cl)c1C(=O)N(C)CC(=O)Nc1cccc(F)c1 | -5.05% (inactive) | 
19 | CCCC(=O)N(c1ccc(C(=O)O)cc1)c1nc(-c2ccccc2)c(C)s1 | -13.9% (inactive) | 
20 | Cc1c(Br)c(=O)oc2c(Br)c(O)c(O)cc12 | 6.73% (inactive) | 
21 | Cc1c(Br)c(=O)oc2c(Br)c(O)ccc12 | -1.45% (inactive) | 
22 | CCOC(=O)C(=O)NNc1ccccc1OC | -3.11% (inactive) | 
23 | Cc1ccc(Cc2c(-c3ccc(Cl)cc3)nc3ccc(Cl)cn23)cc1 | 7.95% (inactive) | 
24 | C#CCOc1ccc(Cl)cc1/C=C1/C(=O)ON=C1C | 10.6% (inactive) | 
25 | COc1ccc(/C=C2/C(=O)ON=C2C)cc1Cl | 5.23% (inactive) | 
26 | COc1ccc(/C=C2/C(=O)ON=C2C)cc1Br | 17.8% (inactive) | 
27 | CCOc1cc(/C=C2/C(=O)ON=C2C)cc(Br)c1O | -74.3% (inactive) | 
28 | C#CCOc1c(Cl)cc(/C=C2/C(=O)ON=C2C)cc1OC | 19.6% (inactive) | 
